Spn PMK inh – blocks S. pneumoniae phosphomevalonate kinase. purified PMK, PK/LDH-coupled NADH absorbance 340 nm. inhibition, % at 10 µM. AID 539. 65,000 compounds, 0.49% hits;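 active = top-ranked compounds by inhibition in the single 10 µM screen, taking a fixed number of the strongest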
Spn DPM-DC inh – inhibitors of Streptococcus pneumoniae diphosphomevalonate decarboxylase | purified DPM-DC, PK/LDH coupled NADH fluorescence | calls only at 10 µM | 65,000 compounds, 0.49% hits;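 active = the 320 compounds with the highest percent inhibition in the single-dose primary screen, excluding strongly autofluorescent ones, cut at about 32% in these data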;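 also: kinetic rate of NADH fluorescence loss reporting ADP formed by the decarboxylase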
NADH coupling – inhibition of NAD/NADH coupling enzymes, library profiling; IC50, µM (series often up to 10 µM); coupled PK/LDH NADH assays, four targets; 65,000 compounds, 0.02% hits;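 active = single-dose screening hits from any of four coupled enzyme assays that gave an IC50 when retested across doses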;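 also: the DPM-DC format reads NADH fluorescence rather than 340 nm absorbance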
Spn MK inh – S. pneumoniae mevalonate kinase inhibition. purified MK, PK/LDH-coupled NADH absorbance 340 nm. inhibition, % at 10 µM. 65,000 compounds, 0.48% hits. AID 555;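 active = ranked among the strongest by inhibition in the single 10 µM screen, a fixed top-ranked set picked for dose follow-up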
A340 absorber – absorbance at 340 nm. compound absorbance at 340 nm, fold over control. fold change at 10 µM. 65,000 tested, under 10 active. AID 708;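 active = at 10 µM dose, initial 340 nm absorbance at least 2 fold that of control wells; inactive = change under 2 fold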;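 also: initial absorbance extrapolated from kinetic A340 decline of NADH oxidation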
Fluor 339 460 – intrinsic fluorescence of library compounds, ex339/em460 – biochemical, MLSMR library, data from DPM-DC assay, artefact control, profiling panel. compound autofluorescence, ex339/em460 nm, NADH buffer; active compounds read high; 1 = no-compound wells, NADH background. fluorescence fold increase at 10 µM. 65,000 compounds, 5.5% hits. AID 709;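 active = at 10 µM, mean starting fluorescence two-fold or more over control wells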;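 also: signal is the first read of a kinetic run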
Large screens that a line does not name were inactive; [ ] = another dose, or the depositor's remark. An excerpt weighted towards active compounds, which were near 6.3% of everything screened.

N#Cc1nc(-c2ccco2)oc1NCCN1CCOCC1	Fluor 339 460 3
CCn1nc(NC(=O)c2ccccn2)c2cc3cccc(C)c3nc21	Fluor 339 460 3.4 (not shown: Spn DPM-DC inh)
CCOC(=O)N1CCN(C(=O)C2CCN(S(=O)(=O)N3CCCC3)CC2)CC1	Spn PMK inh 26
O=C(NCCCNC(=O)c1ccco1)c1ccco1	none
CCOC(=O)c1sc2nc(N3CCOCC3)c3c(c2c1N)CCCC3	Fluor 339 460 3.7 (not shown: Spn DPM-DC inh)
CC(C)NC(=O)CSc1nnc(-c2ccc(S(=O)(=O)N3CCCC3)cc2)n1CC1CCCO1 (stereo not given)	Spn MK inh 45
CN(C)C(=O)c1c(-c2ccccc2)oc2ccc(O)cc12	Fluor 339 460 2.2 (not shown: Spn DPM-DC inh)
CN1CCc2c(sc3c2c(=O)n(-c2ccccc2)c2nnc(SCc4ccccc4)n32)C1	none
Cc1nn(-c2ccccc2)c2nc(-c3ccco3)cc(C(=O)O)c12	Fluor 339 460 2 (not shown: Spn DPM-DC inh)
COc1ccccc1C(c1nnnn1C(C)(C)C)N1CCN(Cc2ccncc2)CC1 (stereo not given)	Spn PMK inh 27
COC(=O)c1ccc2ccn(CC(=O)NC(C)C)c2c1	Fluor 339 460 2.1 (not shown: Spn DPM-DC inh)
Cc1nc2nc(-c3cccs3)cn2nc1C	Fluor 339 460 3.7 (not shown: Spn DPM-DC inh)
Nc1c(Nc2ccccc2)c2ccccc2oc1=O	none
CCOC(=O)C1CCN(C(=O)Nc2ccc3nc(C)c(C)nc3c2)CC1	Fluor 339 460 2.92 (not shown: Spn DPM-DC inh)
Nc1cccc2c1C(=O)N(c1ccccc1)C2=O	Spn DPM-DC inh active[fluoresces], Fluor 339 460 2.3
CCn1c(SCC(=O)Nc2ccc(NC(C)=O)cc2)nnc1C1CC1	none
CCN(CC)c1ccc2c(c1)oc(=O)c1c(Cl)cc(=O)oc12	none
Cc1cc2nc(-c3ccc(SCC(=O)N4CCOCC4)nc3)[nH]c2cc1C	Fluor 339 460 2.2 (not shown: Spn DPM-DC inh)
CCCNc1nc2c(c(=O)[nH]c(=O)n2C)n1CCC(C)C	none
Cc1cccc(NS(=O)(=O)c2cccc3cccnc23)n1	none
Cn1c(=O)c2nc(-c3ccc(Cl)cc3Cl)oc2c2ccccc21	Fluor 339 460 2 (not shown: Spn DPM-DC inh)
CC1CCN(S(=O)(=O)c2cccc(C(=O)N(C)C3CCS(=O)(=O)C3)c2)CC1 (stereo not given)	none
COc1cccc(C(O)CC(N)=O)c1 (stereo not given)	none
CCOCc1cc(C)[nH]c(=O)c1C#N	Fluor 339 460 4.5 (not shown: Spn DPM-DC inh)
CC1(C)NC(=O)NC2(C)NC(=O)NC(C)(C)C12 (stereo not given)	none
CCOCCCn1c(=N)c(C(=O)NCCN2CCOCC2)cc2c(=O)n3cccc(C)c3nc21	Fluor 339 460 5.2 (not shown: Spn DPM-DC inh)
CCOC(=O)c1[nH]c2ccc(OC)cc2c1NC(=O)OC	Fluor 339 460 3.6 (not shown: Spn DPM-DC inh)
O=C(Cc1cccs1)Nc1nnc(-c2ccncc2)s1	Fluor 339 460 2.2 (not shown: Spn DPM-DC inh)
COC(=O)c1cc(-c2c(C)oc3cc(OC)ccc3c2=O)c(C)o1	none
C=CCOn1c(=O)c(-c2cc3ccccc3o2)[n+]([O-])c2ccccc21	none
O=C(CSc1nnc(-c2cccs2)o1)OCc1ccccc1	none
CCn1c(COc2ccccc2C)nnc1SCC(=O)N1CCCCC1	Spn PMK inh 27
CC1=CC(C)(C)Nc2cc(C)c(C)cc21	Fluor 339 460 2.7
CCOC(=O)c1[nH]c2ccc(F)cc2c1NC(=O)C(C)N1CCc2cc(OC)c(OC)cc2C1 (stereo not given)	none
CC(C)Cn1c2nc3ccccc3nc2c2c(=O)n(CCN3CCOCC3)cnc21	Fluor 339 460 3.52 (not shown: Spn DPM-DC inh)
Cc1ccc2oc(-c3ccc(NC(=O)c4cccnc4)cc3)nc2c1	Fluor 339 460 2.1
COc1ccc2cc(CN(Cc3cccnc3)S(=O)(=O)c3ccccc3)c(=O)[nH]c2c1	Fluor 339 460 2.02
CC1(C)CC(=O)C2=C(C1)Nc1ccccc1NC2c1ccccn1 (stereo not given)	none
COc1ccc(C(=O)N2CCN(S(=O)(=O)N3CCOCC3)CC2)cc1OC	none
O=C(NCc1ccccn1)c1coc(=O)c(Br)c1	Fluor 339 460 2.4 (not shown: Spn DPM-DC inh)
CCCc1cc(=O)oc2cc(C)cc(OCc3nn[nH]n3)c12	Fluor 339 460 3.8 (not shown: Spn DPM-DC inh)
Cc1cc2oc(=O)c3c(c2cc1OC(=O)c1ccco1)CCCC3	none
CCn1nnc(NC(=O)c2cccnc2)n1	none
Cc1sc2nc3n(c(=O)c2c1C)CCCS3	none
CCN(CC)C(=O)C1CCCN(Cc2ccccc2C(F)(F)F)C1 (stereo not given)	Spn MK inh 45.0
Cc1ccc2c(c1)-c1ccccc1S(=O)(=O)N2	Fluor 339 460 3.7 (not shown: Spn DPM-DC inh)
CCOC(=O)N1CCC(NC(=O)c2cc(S(=O)(=O)N3CCOCC3)ccc2F)CC1	none
CS(=O)(=O)c1nc(-c2ccco2)cc(C(F)(F)F)n1	none
COC(=O)[C@H](CCSC)NC(=O)Nc1ccc(C)cc1C	none
CC(C)(C)NC(=O)CN(C(=O)C1(C)CC(=O)N=C2C=CC=CN21)C1CCCC1 (stereo not given)	Fluor 339 460 3.8 (not shown: Spn DPM-DC inh)
CSc1nc2ccc3nc(NC(=O)c4cccs4)sc3c2s1	Fluor 339 460 4.5 (not shown: Spn DPM-DC inh)
CN(Cc1ccccc1)Cc1c[nH]c2ccccc12	none
CC(C)Cn1c(SCC(=O)NC2CCCc3ccccc32)nc(O)cc1=O (stereo not given)	none
NC(=O)c1ccccc1NS(=O)(=O)Cc1ccccc1	Fluor 339 460 2.1 (not shown: Spn DPM-DC inh)
CC(C)(C)c1ccc(-c2nnc3sc(-c4ccccn4)nn23)cc1	none
CC(C)Cc1nc(NCCN2CCOCC2)c(C#N)c2c1COC(C)(C)C2	none
CN(C)C(=O)CSc1nnc(-c2cc(-c3cccs3)nc3ccccc23)o1	Fluor 339 460 4.9 (not shown: Spn DPM-DC inh)
CCN1CCCC1Cn1cnc2c([nH]c3ccc(C)cc32)c1=O (stereo not given)	Fluor 339 460 2.3 (not shown: Spn DPM-DC inh)
COc1ccc(C(=O)NC2CCCCC2)cc1S(=O)(=O)N1CCCC1	none
COC(=O)c1ccc(CSc2nc3c(c(=O)n2-c2ccc(F)cc2)SCC3)o1	none
CC(C(=O)NCC1CCCO1)N(C(=O)c1snc(C(N)=O)c1N)c1cccc(F)c1 (stereo not given)	Fluor 339 460 3.9
CCOC(=O)CNc1c(-c2ccc(O)cc2)nc2ccc(Cl)cn12	none
NC(=O)c1nn(-c2ccccc2)nc1NC(=O)CN1CCCCC1	none
Cn1cnnc1SCc1ccc(C#N)cc1	none
Cc1ccc2cc(C(c3nnnn3C(C)(C)C)N3CCCC3)c(=O)[nH]c2c1C (stereo not given)	none
CCOC(=O)c1cnn2c(N)c(C#N)nnc12	none
O=C(NCc1cn2ccccc2n1)c1ccc(Br)o1	none
Cc1ccc(C)c(C(=O)Nc2c(C(N)=O)oc3ccccc23)c1	none
Fc1ccc2[nH]c3c(N4CCN(C5CCCCC5)CC4)ncnc3c2c1	Fluor 339 460 2.3 (not shown: Spn DPM-DC inh)
